Shown are actives, neighbours in structure and some others; about 6% of the full set was active somewhere.
D1 antag: Antagonist of Human D 1 Dopamine Receptor: qHTS; hit rate 3.2% among 360,000; HEK293 TREx D1 cells, calcium flux, dopamine EC80; stronger effect = lower value; D(1A) dopamine receptor (Homo sapiens), P21728; activity change, negative = inhibition, % at 10 µM; in the data active means activity change below about -30%; further: on the % scale 0 is the no-effect control and ±100 the full control effect
Target sequence (P21728 whole entry, looked up): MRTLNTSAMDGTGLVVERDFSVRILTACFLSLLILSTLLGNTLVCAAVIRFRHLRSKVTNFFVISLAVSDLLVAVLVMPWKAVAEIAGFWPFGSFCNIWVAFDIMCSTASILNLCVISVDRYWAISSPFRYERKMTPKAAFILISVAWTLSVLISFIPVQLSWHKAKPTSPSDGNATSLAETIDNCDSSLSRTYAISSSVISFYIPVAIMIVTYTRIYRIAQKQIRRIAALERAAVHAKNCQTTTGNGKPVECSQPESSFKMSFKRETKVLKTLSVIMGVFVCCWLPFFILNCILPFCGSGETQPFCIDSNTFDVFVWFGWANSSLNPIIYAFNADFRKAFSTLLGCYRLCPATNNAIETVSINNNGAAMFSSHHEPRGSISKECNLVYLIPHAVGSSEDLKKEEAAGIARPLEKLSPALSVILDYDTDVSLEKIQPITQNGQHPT
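Cells carrying a force-coupled, tetracycline-inducible human D1 receptor report calcium flux. Each well gets a 10 s baseline, compound with 180 s monitoring, then an EC80 dopamine stimulus with a second 180 s kinetic read.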
D3 ag: qHTS of D3 Dopamine Receptor Agonist: qHTS; D(3) dopamine receptor (Homo sapiens), P35462; D3R DiscoveRx beta-arrestin cells, luminescence, 90 min; max activation, %; hit rate 0.58% among 410,000; AID 652048, 2013; in the data active means max activation above about 30%; further: 0% is about no effect
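Cells at 1500/well, incubated overnight, then treated with pinned compounds (dopamine as control) for 90 min at 37 degrees C. DiscoveRx reagent added for 30 - 60 minutes at room temperature; luminescence read.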
D1 agonist: Allosteric Agonists of the Human D1 Dopamine Receptor: qHTS | activation, % at 2 µM | D(1A) dopamine receptor (Homo sapiens), P21728 | hit rate 1% among 360,000 | HEK293 T-REx D1 cells, calcium flux, agonist mode; in the data active means activation above about 30%; further: 0% is about no effect
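Inducible HEK293 T-REx D1 cells, force-coupled to calcium signalling, were plated at 4000 cells/well with tetracycline and held overnight at 30 C. After no-wash calcium dye loading, compound-evoked calcium rise over 180 s flagged agonists.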
D3 antag: qHTS of D3 Dopamine Receptor Antagonist: qHTS | AID 652054, 2013 | max response, negative = inhibition, % | D3R cells, DiscoveRx beta-arrestin luminescence, antagonist mode; stronger effect = lower value | hit rate 2.5% among 360,000; in the data active means max response below about -50%; further: on the % scale 0 is the no-effect control and ±100 the full control effect
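Cells plated overnight at 1500 cells/well, then exposed to library compounds with dopamine controls for 90 minutes at 37 degrees C. DiscoveRx reagent added for 30–60 minutes at room temperature; luminescence read, quantitative HTS format.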
D1 potentiator: Potentiators of Human D1 Dopamine Receptor: qHTS. D(1A) dopamine receptor (Homo sapiens), P21728. HEK293 TREx D1 cells, calcium flux, dopamine EC20 potentiation. potentiation, % at 10 µM. hit rate 0.036% among 360,000; in the data active means potentiation above about 30%; further: 0% is about no effect
An asterisk follows results filed as active; ? = inconclusive; nt = no result shown; ! = repeats disagree.

SMILES	D1 antag	D3 ag	D1 agonist	D3 antag	D1 potentiator
Cc1cc(-c2cc(C(=O)NCc3ccccc3)on2)nc(S(C)(=O)=O)n1	5.1	-30.7	2.9	-64.8*	0.9
CCCCC1=CC2=C(c3ccco3)C(=O)C(C)(OC(=O)c3ccc(OC)cc3)C(=O)C2=CN1CCCOC(C)C (stereo not drawn)	9.0	-18.2	2.9	-83.0*	0.5
CC(C)(C)NC(=O)C[C@H]1C[C@H](C(=O)N2CCCCC2)[C@@]2(C)c3[nH]c4ccc(Cl)cc4c3CCN2C1=O	nt	-20.4	nt	?	nt
Oc1cccc(/C=N/N2CCN(c3ccccn3)CC2)c1	-5.6	8.0	2.3	-12.6	-1.2
O=C(N/N=C/c1sc(N2CCOCC2)nc1-c1ccccc1)c1ccc(O)cc1	-8.5	1.4	3.3	7.7	-0.1
COC(=O)c1[nH]c2cc(OC)ccc2c1NC(=O)CCN1CCCC(C)(C)C1	22.5	-63.3	0.2	-56.1*	-4.1
CCc1ccccc1NC(=S)N(CCN(C)C)C(C)c1ccco1 (stereo not drawn)	-5.9	-4.4	8.3	-146.1*	-1.6
c1ccc(-n2cnc3cc(NCc4ccncc4)ccc32)cc1	-38.6*	2.9	10.0	-5.2	-3.7
CC(C)(C)C1CCC(OCC(O)CN2CCN(c3ccccc3)CC2)CC1 (stereo not drawn)	-0.8	58.7*	0.7	-20.1	5.2
C=CCc1cc(OC)c(O)c(C(=O)NCCO)c1	nt	-11.3	nt	nt	nt
COc1ccc(OC)c(/C(O)=C/C(=O)C(=O)Nc2cc(C)cc(C)c2)c1	2.5	-0.9	1.2	-86.3*	-2.5
CCCCC(=O)OCC(=O)c1[nH]c(C)c(C(C)=O)c1C	-9.5	5.9	3.3	14.0	-11.7
CC(C)OCCCN1C(=O)c2[nH]nc(-c3ccccc3O)c2C1c1cccc(OCc2ccccc2)c1 (stereo not drawn)	5.9	30.4*	6.4	nt	3.4
CCOC(=O)c1ccc(NC(=S)NCCc2ccccc2)cc1	-38.3*	-13.5	27.6	-5.6	-6.6
O=C1NC(=O)/C(=C/c2ccc(OS(=O)(=O)c3ccc(F)cc3F)cc2)N1	-30.9*	-9.8	5.6	-24.4	-1.0
COc1ccc(OC)c(NS(=O)(=O)c2ccc3c(c2)C(C)(C)C(=O)N3C)c1	-18.6	-10.9	2.4	-19.4	-4.6
CC1(C)CC(=O)C=C(c2cccc(O)c2)C1=O	nt	5.0	-2.2	-15.1	-1.9
Cc1ccc(NC(=O)CN2CCc3ccccc3C2)cc1F	8.0	-36.0	0.4	-85.1*	-1.5
COc1ccc(C)cc1-n1c(-c2ccncc2)n[nH]c1=S	-32.5*	-0.2	1.0	-10.6	-4.5
COc1cc2ccccc2cc1C(=O)Nc1ccc2oc(-c3ccc(F)cc3)nc2c1	-10.4	3.4	-0.1	nt	-2.5
COc1ccc(-c2cc(C(F)(F)F)nc(NCc3ccccc3)n2)cc1	-0.4	-12.9	30.9*	nt	2.9
Cn1nnnc1SCCNCc1ccc(OCc2ccccc2Cl)cc1	-5.3	22.8	97.7*	nt	-0.9
Cc1nc2ccc(C(=O)Nc3cccc(OCC(=O)N(C)C)c3)cn2c1N(C)CC1CCCCC1	nt	3.1	nt	59.7	nt
COc1ccc(-c2nn(C)c3sc(C(=O)N4CCN(c5ccccc5F)CC4)cc23)cc1OC	2.0	18.0	-0.5	nt	4.3
COc1ccc(NC(=O)Nc2ccccc2F)c(C)c1	-36.7*	-11.8	1.9	-19.2	-3.1
SMILES	D1 antag	D3 ag	D1 agonist	D3 antag	D1 potentiator
Cc1[nH]c2ccccc2c1C(=O)C(=O)N1CC=C(c2ccccc2)CC1	-37.4*	1.7	24.5	10.3	-2.0
Cc1cc(/C=N/NC(=O)C(O)(c2ccccc2)c2ccccc2)c(C)n1-c1ccc(C(=O)O)cc1	4.9	-5.0	0.4	-13.0	-5.0
CNC(=O)c1c(NC(=O)c2ccc(S(=O)(=O)N3CCCC3)cc2)sc2c1CCN(C(C)C)C2	4.3	nt	88.7*	nt	-0.9
COc1ccccc1N1CCN(C(=O)CNC(=O)c2ccc(Cl)cc2Cl)CC1	-9.7	0.6	-0.8	3.6	-1.1
CCOC(=O)c1c(C)[nH]c(C(=O)COC(=O)c2[nH]c(C)c(C(C)=O)c2C)c1C	-2.6	37.2*	4.8	15.9	-3.8
CCC(C)NC(=O)C1CCN(C(=O)c2cc3sccc3n2Cc2ccc(Cl)cc2)CC1 (stereo not drawn)	-40.0*	12.5	7.9	nt	-5.2
Cc1ccc2oc(=O)cc(CN3CCN(C/C=C/c4ccccc4)CC3)c2c1	24.4	-12.0	6.5	-60.2*	-2.2
Cc1cc(OCC(=O)Nc2ccc(C(=O)OC3CCCCC3)cc2)cc(C)c1Cl	-4.8	9.7	3.6	nt	1.8
C/C(=C\c1ccccc1)CN1CCN(c2cccc(Cl)c2)CC1	-13.9	-17.6	2.0	-137.1*	-9.4
CC(C)C(=O)N1CCc2cc(-c3csc(N)n3)ccc21	-42.8*	5.0	2.3	-3.2	-5.8
CCOc1ccc(Cl)cc1CNCCCSc1nc(C)cc(C)n1	-38.3*	-5.6	21.0	-17.4	-6.7
Cc1cccc(C)c1NS(=O)(=O)c1ccc(NC(=O)c2ccc(Cl)c([N+](=O)[O-])c2)cc1	-5.5	5.5	4.6	-78.1*	-6.0
COc1ccc(OC)c(C2C=C(C34CC5CC(CC(C5)C3)C4)NC(=S)N2)c1 (stereo not drawn)	20.5	-8.6	0.0	?	5.8
Cc1nc(-c2ccc(F)cc2)sc1CCNC(=O)C(=O)Nc1ccc2c(c1)OCCO2	5.5	21.3	15.7	nt	-0.6
CC(C)N1C(=O)CCC1C(=O)N1CCN(c2ccc(F)cc2)CC1 (stereo not drawn)	-8.3	0.3	1.9	1.7	2.0
COC(=O)NC1c2ccccc2Oc2ccc(C)cc21 (stereo not drawn)	6.1	-2.9	19.0	9.2	0.2
COc1cc([N+](=O)[O-])cc(/C=N/NC(=O)c2cc(C)nc3ccccc23)c1O	-7.7	-18.9	1.2	-56.1*	-8.0
Cc1ccc(NC(=O)CCn2c(=O)c3cccn3c3ccccc32)cc1C	-36.7*!	-10.5	2.6	-16.3	2.8
Cc1cc(Cl)ccc1OCCCC(=O)N1CCN(C)CC1	-0.6	-10.3	2.5	0.0	-9.5
CCc1ccc([C@@H]2CC=C(C(=O)O)[C@H](c3ccc(C(C)(C)C)cc3)N2S(=O)(=O)c2ccc(C)cc2)cc1	nt	31.3*	nt	26.7	nt
Cc1c(-c2cccc(NC(=O)Nc3ccc(Cl)cc3)c2)nc2ncccn12	-17.6	-7.1	3.1	nt	-5.3
O=C1Nc2ccccc2N(C(=O)c2ccc3ccccc3c2)C1c1nc2ccccc2[nH]1 (stereo not drawn)	nt	-11.5	nt	-29.7	nt
O=C(c1ccc2c(c1)N(Cc1ccc(F)cc1)C(=O)c1ccccc1S2=O)N1CCC(Cc2ccccc2)CC1 (stereo not drawn)	12.0	2.5	9.1	nt	-3.0
